# Measurements: PubChem BioAssay AID588342 (National Center for Advancing Translational Sciences (NCATS), 2011)
# The whole screen tested about 360,000 compounds, of which about 25,000 (6.9%) were called active. Roughly 9% stayed inconclusive and do not appear here. The full list was thinned out, with actives kept by preference. A number with no mark means an inactive call. The call rests on the fitted dose curve; in most records, active means well fitted inhibition curve with a large enough effect; inconclusive means small, poorly fitted or top-dose-only effect; inactive means flat fitted curve, though single readings scatter.
# Molecular target: Luciferin 4-monooxygenase (Photinus pyralis) (UniProt P08659)
# Sequence (P08659 whole entry, looked up): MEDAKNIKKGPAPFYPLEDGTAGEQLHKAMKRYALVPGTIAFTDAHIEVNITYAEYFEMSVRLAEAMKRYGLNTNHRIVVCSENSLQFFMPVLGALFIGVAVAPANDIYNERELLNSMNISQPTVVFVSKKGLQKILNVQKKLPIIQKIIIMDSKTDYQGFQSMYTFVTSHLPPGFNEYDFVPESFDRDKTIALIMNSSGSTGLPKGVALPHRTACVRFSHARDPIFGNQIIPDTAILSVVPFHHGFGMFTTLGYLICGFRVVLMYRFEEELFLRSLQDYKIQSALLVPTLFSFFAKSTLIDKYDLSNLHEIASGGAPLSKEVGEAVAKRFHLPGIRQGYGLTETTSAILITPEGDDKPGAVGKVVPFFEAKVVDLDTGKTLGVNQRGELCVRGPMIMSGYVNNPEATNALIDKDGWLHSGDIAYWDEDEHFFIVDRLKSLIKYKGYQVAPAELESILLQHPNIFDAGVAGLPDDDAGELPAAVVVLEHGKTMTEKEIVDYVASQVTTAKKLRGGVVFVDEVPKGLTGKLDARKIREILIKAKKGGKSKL
# Assay: qHTS profiling assay for firefly luciferase inhibitor/activator using purifed enzyme and Km concentrations of substrates (counterscreen for miR-21 project); further: nearly all actives have a fitted effect of over 55% in size;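 on activity change, negative = inhibition: plate controls were vehicle for no effect and reference inhibitor for full effect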
# Settings: purified FLuc, luminescence inhibition; series mostly up to 57.5 µM; activity change, negative = inhibition: at the top concentration
# Method in brief: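 Purified P. pyralis luciferase (10nM final) with 10uM D-luciferin and 10uM ATP (Km levels) in 50mM Tris acetate pH 7.5, 10mM Mg acetate, 0.01% Tween-20, 0.05% BSA; qHTS 6-point titration, ~60 µM downward; luminescence read.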
# Potency means the concentration at half of the fitted maximal effect.
Structure (SMILES),"activity change, negative = inhibition",Potency
O=C(NCCS(=O)(=O)N1CCN(c2ccc(F)cc2)CC1)c1ccc2c(c1)OCO2,0.656%,–
CC(=O)N1CCN(c2ccccc2NC(=S)NC(=O)c2cc3ccccc3o2)CC1,2.35%,–
Cc1cc(C(=O)OCC(=O)N2c3ccccc3NC(=O)C2(C)C)c(C)n1-c1ccccc1,-13.2%,–
CCOc1ccc(N2CC(c3nc4ccccc4n3CCOc3ccc(OC)cc3)CC2=O)cc1 (stereo unspecified),-3.28%,–
Cc1ccc2nc(Nc3ccccc3)cc(C)c2c1,–,23.9 µM (active)
CCOc1ccc(NC(=O)c2cc(S(=O)(=O)N3CCCC3)c[nH]2)cc1,-4.94%,–
C/C(=N\NC(=O)c1nc(C)cc(C)n1)c1ccccc1,–,12 µM (active)
Cc1c(C(=O)OC(C)C)sc(NC(=O)c2cccnc2)c1C#N,–,6.75 µM (active)
Cc1nnsc1C(=O)N/N=C/c1ccccc1Cl,-0.786%,–
NS(=O)(=O)c1ccc(NC(=S)N2CCCC2)cc1,-1.04%,–
Cc1cc(C)cc(OCC(=O)Nc2nc(-c3ccc(F)cc3)ns2)c1,-13.9%,–
COc1ccc(-n2nc(C(=O)NCC(=O)N3CCC(C(N)=O)CC3)c3ccccc3c2=O)cc1OC,–,12 µM (active)
COc1ccc(NC(=O)CSc2nc3ncccc3[nH]2)c(OC)c1,-0.297%,–
CCCCCCn1cc(C(=O)O)c(=O)c2cc(F)c(N3CCCCC3)cc21,1.99%,–
CC1Cc2ccccc2N1C(=O)CSc1nnc(C2CC2)n1C (stereo unspecified),0.0229%,–
Cc1ccc(NC(=S)NC2CCCC2)cc1,–,10.7 µM (active)
Cc1ccc(Cn2c(=O)n(-c3ccc(C)cc3)c(=O)c3c2c2cc(C)ccc2n3C)cc1,0.879%,–
O=C(Nc1cccc(-c2nc3ccccc3o2)c1)c1cccc(Br)c1,-18.3%,–
Cc1ccccc1NC(=O)c1c(NC(=O)c2ccccc2F)sc2c1CCC(C)C2 (stereo unspecified),-1.42%,–
Cc1ccc(C(=O)Nc2nnc(C3=COCCO3)o2)cc1C,-6.57%,–
C/C(=N\Nc1ncc(Cl)cc1Cl)c1cccs1,–,9.53 µM (active)
COC(=O)C1CCN(C(=O)c2cc(=O)[nH]c3ccccc23)CC1,-3.07%,–

Structure (SMILES),"activity change, negative = inhibition",Potency
O=C1C(C=NCC2CCCO2)=C(O)c2ccccc21 (stereo unspecified),–,19 µM (active)
COc1ccc(C(=O)Nc2ccnn2C2CCN(Cc3ccncc3)CC2)cc1,-1.5%,–
COc1ccc(-c2nc3c4ccccc4n(CC(=O)Nc4ccc(C(C)=O)cc4)c(=O)n3n2)cc1,5.2%,–
CCOc1ccccc1NC(=O)CN1CCCN(Cc2cccc(Cl)c2)S1(=O)=O,-10.8%,–
Cc1ccccc1C(=O)NC(=S)Nc1ccc(N2CCN(C(=O)c3ccccc3)CC2)cc1,2.99%,–
Nc1c(C(=O)c2cccs2)sc2nsc(SCCN3CCCCC3)c12,–,5.36 µM (active)
CCn1c2ccccc2c2cc(CN3CCN(Cc4cccc(Cl)c4)CC3)ccc21,-0.946%,–
CCOc1ccc(-c2nc(C)sc2CC(=O)O)cc1,-4.12%,–
C=CCN(CC=C)S(=O)(=O)c1ccc(C(=O)Nc2sc3c(c2C(N)=O)CCCCC3)cc1,-4.48%,–
CCOc1ccc(-n2c(C)nc3c(cnn3-c3ccc(C)cc3)c2=O)cc1,6.57%,–
COc1ccc(S(=O)(=O)NCC2CCCN(C(=O)c3occc3C)C2)cc1 (stereo unspecified),-1.96%,–
O=C(CN(Cc1ccccc1)C(=O)c1ccc2c(c1)OCCO2)NCc1ccc2c(c1)OCO2,-1.85%,–
O=c1c2ccccc2nc2n1C1(CCCCC1)Cc1ccccc1-2,-1.54%,–
Cc1nc2nc(SCC(=O)NC3CCC(C)CC3)nn2c(C)c1Cc1ccccc1Cl (stereo unspecified),-17.6%,–
Cc1ccc(O)c(NC(=O)CCS(=O)(=O)c2nc(-c3ccc4c(c3)OCO4)cc(C(F)(F)F)n2)c1,1.61%,–
Cc1cccc(Nc2ccccc2C(=O)NCc2ccco2)c1C,3.31%,–
COC(=O)c1cc(S(=O)(=O)N2CCN(c3cc(Cl)ccc3C)CC2)c[nH]1,-8.69%,–
CC(=O)c1sc(NC(=O)C2=NN(c3ccccc3)C(=O)CC2)nc1C,-8.27%,–
Cc1cccc(C(=O)N2CCc3cc(CNC(=O)Cc4ccc(F)cc4)ccc32)c1,-24%,–
CCOc1ccc(NC(=O)c2c(NC(=O)Cc3ccccc3)sc3c2CCC(C)C3)cc1 (stereo unspecified),-16.8%,–
COC(=O)c1ccc(NCC(=O)c2ccccc2)cc1,–,1.51 µM (active)
Cc1ccccc1C(=O)Nc1nnc(S(=O)(=O)N(C)c2ccc(Cl)cc2)s1,-8.25%,–

Structure (SMILES),"activity change, negative = inhibition",Potency
Cc1nc2cc(NC(=O)NC3CC3)ccc2n1C,-15%,–
O=C(Cc1cccs1)Nc1ccc([N+](=O)[O-])cc1,-12.9%,–
CCc1nnc(SCc2c(F)cccc2Cl)c2cc3sccc3n12,-0.0505%,–
Cc1ccc(-n2c(C)cc(/C=N\NC(=O)CC(=O)NC(C)C)c2C)cc1,–,13.5 µM (active)
CCOC(=O)N1CCN(C(=O)COc2ccc3oc4c(c3c2)CCCC4)CC1,-16.5%,–
Cc1ccc(-c2ccc(=O)n(CC(=O)NCCCN3CCCCC3)n2)cc1,1.61%,–
COc1cccc(/C=N/Nc2cc(C)nc(-c3ccccc3O)n2)c1O,–,7.57 µM (active)
CCCS(=O)(=O)c1c(Nc2ccccc2C)sc(C(=O)c2ccccc2)c1N,1.11%,–
O=C1N(Cc2ccccc2)c2ccc(Cl)cc2C1(O)c1c[nH]c2ccccc12 (stereo unspecified),-10.9%,–
Cc1nc(CN(C)C(=O)CC2C(=O)NCCN2Cc2ccc(F)cc2)cs1 (stereo unspecified),1.85%,–
C/C(=N\NC(=O)CC(C)C)c1c(C(F)(F)F)[nH]n(-c2nc3ccccc3s2)c1=O,–,5.36 µM (active)
COc1cccc(-c2nnc(NC(=O)c3ccc(S(=O)(=O)N(CC(C)C)CC(C)C)cc3)o2)c1,2.84%,–
CN(Cc1ccc(F)cc1)C(=O)COc1ccc2ccccc2c1,-8.15%,–
CN1C(=O)/C(=C/c2ccco2)SC1=Nc1cccc(C(=O)O)c1,-13.8%,–
CC(=O)Nc1ccc(S(=O)(=O)N2CCN(S(=O)(=O)c3cccs3)CC2)cc1,-1.89%,–
O=C(CN1CCCSc2ccccc21)N1CCN(S(=O)(=O)c2cccc(F)c2)CC1,-1.34%,–
CCN(CC)CCCNC(=O)COc1ccc2oc3c(c2c1)CCCC3,-2.85%,–
COC(=O)c1cc2occc2n1Cc1nc(-c2ccc(C)cc2)oc1C,4.5%,–
COC(=O)Cc1ccc(OCC(=O)NC2CCCC2)cc1,2.01%,–
Cc1ccc(S(=O)(=O)c2nnn3c2nc(N2CCN(c4ccccc4F)CC2)c2cc(Cl)ccc23)cc1C,3.15%,–
O=C(Nc1ccccc1N1CCN(C(=O)c2ccccc2)CC1)c1ccc2c(c1)OCO2,7.45%,–
COCCn1cnnc1SCC(=O)Nc1cccc(S(=O)(=O)N2CCCCC2)c1,3.11%,–

Structure (SMILES),"activity change, negative = inhibition",Potency
Cc1ccc(Cl)cc1N1CCN(C(=O)c2cn(C)c3ccc(S(=O)(=O)N(C)C4CCCCC4)cc3c2=O)CC1,-2.62%,–
N#Cc1ccccc1Sc1ccccc1C(=O)OCC(=O)NC1CCCCC1,0.881%,–
CC(C)Cn1c(=O)c2ccccc2n2c(CCC(=O)N3CCN(c4cccc(Cl)c4)CC3)nnc12,4.18%,–
Cc1c(C(N)=O)sc2ncn(CCOc3ccccc3)c(=O)c12,-2.28%,–
CCN(CC)CCNC(=O)c1ccc(NS(=O)(=O)c2ccc3c(c2)OCCO3)cc1,5.41%,–
Cc1cc(C)cc(N(CC(=O)NC2CCCC2)C(=O)CCC(=O)Nc2cc(C)on2)c1,-0.831%,–
COc1ccccc1N1CCN(/N=C\C(Br)=C\c2ccccc2)CC1,–,16.9 µM (active)
COc1ccc(CNC(=O)c2cc3cccc(OC)c3oc2=O)cc1,1.19%,–
CCOC(=O)C1(Cc2ccccc2C)CCCN(S(C)(=O)=O)C1 (stereo unspecified),-0.641%,–
CCOc1ccc(S(=O)(=O)c2cn(Cc3ccccc3)c3ccc(OCC)cc3c2=O)cc1,0.46%,–
O=C(/C=C/c1cccs1)c1cc(Cl)ccc1OC(=O)N1CCOCC1,-0.486%,–
COCCNC(=O)Nc1ccc2nc(-c3ccco3)c(-c3ccco3)nc2c1,–,21.3 µM (active)
O=C(Cn1c(=O)sc2ccccc21)Nc1nc2c(s1)CCCC2,-4.24%,–
COc1ccc(/C=N/NC(=O)c2ccc3c(c2)OCCO3)c(OC)c1,–,9.53 µM (active)
CC(OC(=O)c1ccc2ccccc2n1)C(=O)c1ccccc1 (stereo unspecified),–,0.953 µM (active)
Cc1nc(/N=C(\N)NC(=O)NC2CCCCC2)nc2ccccc12,–,16.9 µM (active)
Cc1ccccc1CSc1nc(-c2ccccc2)nc2c1Cc1c(CO)cnc(C)c1O2,-2.1%,–
CS(=O)(=O)C1=NN2C(=N)/C(=C\c3ccc(OCCOc4ccccc4)cc3)C(=O)N=C2S1,5.51%,–
CC(C)NS(=O)(=O)c1ccc(OCC(=O)Nc2ccc3c(c2)OCCO3)cc1,3.95% [at 2.3 µM],–
CCCc1ccc(OCC(O)CN2CCN(CCO)CC2)cc1 (stereo unspecified),-1.45%,–
O=C(O)/C=C\C(=O)Nc1ccc(OCc2ccccc2)cc1,–,19 µM (active)
COc1ccc(NC(=O)CN(C)C(=O)/C=C/c2cn(Cc3ccccc3)nc2-c2cccnc2)cc1,-3.23%,–

Structure (SMILES),"activity change, negative = inhibition",Potency
Cc1cccc(C)c1NC(=O)CNC(=O)C1CCCC1,4.17%,–
Cc1cccc(OCC(=O)NCC(=O)N/N=C/c2ccc(N(C)C)cc2)c1,-2.61%,–
CC(CNC(=O)c1nnc(Cc2cccc(F)c2)o1)c1ccccc1 (stereo unspecified),-1.56%,–
Cc1ccc(C(=O)N/C(=C/c2ccco2)C(=O)NCCc2c[nH]c3ccccc23)cc1C,–,10.7 µM (active)
O=C(CCSCc1cccc(F)c1)NCc1ccccc1,-13.1%,–
O=C(NCc1ccc(Cl)cc1)c1ccc2c(c1)nnn2C1CCCC1,-2.28%,–
CC(OC(=O)c1cc2ccccc2o1)C(=O)Nc1ccc(N2CCOCC2)cc1 (stereo unspecified),2.46%,–
CCOC(=O)N1CCc2c(sc3c2c(=O)n(Cc2ccccc2)c(=O)n3CC(=O)Nc2cccc(C)c2)C1,-1.56%,–
COc1ccc(Br)cc1/C=N/NC(=O)c1cccc(S(=O)(=O)N2CCOCC2)c1,5.78%,–
CC1CCc2sc(C(=O)NCC(c3ccco3)N3CCCCC3)cc2C1 (stereo unspecified),-3.5%,–
CCOC(=O)c1c(S(=O)(=O)N2CCCC(C(=O)NCc3ccc(F)cc3)C2)c(C)n(CC)c1C (stereo unspecified),5.45%,–
CC(C(=O)O)n1cnc2sc3c(c2c1=O)CCCC3 (stereo unspecified),-12.5%,–
c1ccc(NCc2cccc3ccccc23)nc1,-16.5%,–
CN(c1ccc(O)cc1)c1nc(-c2cccnc2)cs1,–,4.78 µM (active)
COC(=O)c1cc(NC2c3ccccc3C(=O)N2c2ccc(Cl)cn2)cc(C(=O)OC)c1 (stereo unspecified),–,6.01 µM (active)
CCOC(=O)N1CCN(Cc2nc3cc(NC(=O)CC)ccc3n2CC)CC1,0.0734%,–
Cc1cccc(NC(=O)CSc2ncc(-c3ccccc3)[nH]2)c1C,–,13.5 µM (active)
O=c1c2cccnc2n(Cc2cccc(F)c2)c(=O)n1Cc1ccccc1Cl,-8.13%,–
